ERa coact pot – ER-alpha (human) coactivator binding potentiation; P03372; TR-FRET ERalpha-LBD/SRC-Cy5 coactivator binding, 2 h; 100 = basal binding, no effect; coactivator binding (% of control), % at 25.6 µM; 86,000 tested, 1.3% active; AID 639; in the data active means activity above about 200%;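 further: binding measured in presence of low estradiol as agonist stimulus; 0% = peptide alone without receptor and 100% = receptor with peptide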
Candida biofilm – kills Candida albicans biofilms; inhibition, % at 6 µM; 85,000 tested, 0.14% active; C. albicans biofilm + clotrimazole, Alamar Blue;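 active means inhibition above 20%; inactive means inhibition below 20%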;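 further: preformed 24 hr biofilms exposed to compound for 48 hr; 0% = biofilm without compound and 100% = blank killed by clotrimazole plus chlorhexidine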
E-sel TNF inh – TNF alpha driven E-selectin expression inhibition; HUVEC TNFa-induced E-selectin immunofluorescence, high content; AID 1246; 120,000 tested, 0.71% active; inhibition, % at 2 µM;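 active means inhibition above the batch mean plus 3 SD, and confirmed as a hit on visual image review, cut at about 43% in these data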;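 further: 0% = TNF-stimulated DMSO wells and 100% = unstimulated control wells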
F-actin modifier – alters cytoskeleton assembly in HUVEC cells; inhibition, % at 2 µM; HUVEC TNFa F-actin phalloidin imaging, high content; 91,000 tested, 0.18% active;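 active means inhibition above the batch mean plus 3 SD and confirmed as a hit by visual image inspection, cut at about 30% in these data, passing the limit was not always enough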
ERa SRC1 inh – ER-alpha (human) coactivator binding inhibition. P03372. TR-FRET ER-alpha LBD / SRC-1 peptide, estradiol-bound. inhibition, % at 25.6 µM. 86,000 tested, 1.7% active; in the data active means inhibition above about 50%;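 further: 0% = receptor plus peptide control and 100% = peptide only without receptor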
ERb SRC1 inh – ER-beta (human) coactivator binding inhibition. TR-FRET ER-beta LBD / SRC1-Cy5 peptide binding; receptor agonist-loaded with 1 µM estradiol. inhibition, % at 25.6 µM. 86,000 tested, 1.3% active;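 active means compounds whose percent inhibition of the receptor-coactivator binding signal exceeds about 50% in the single-dose screen, limit read from the data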;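 further: 0% = receptor plus peptide wells without compound and 100% = peptide-only wells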
Target sequence (Q92731 whole entry, looked up, the tested form may be a part): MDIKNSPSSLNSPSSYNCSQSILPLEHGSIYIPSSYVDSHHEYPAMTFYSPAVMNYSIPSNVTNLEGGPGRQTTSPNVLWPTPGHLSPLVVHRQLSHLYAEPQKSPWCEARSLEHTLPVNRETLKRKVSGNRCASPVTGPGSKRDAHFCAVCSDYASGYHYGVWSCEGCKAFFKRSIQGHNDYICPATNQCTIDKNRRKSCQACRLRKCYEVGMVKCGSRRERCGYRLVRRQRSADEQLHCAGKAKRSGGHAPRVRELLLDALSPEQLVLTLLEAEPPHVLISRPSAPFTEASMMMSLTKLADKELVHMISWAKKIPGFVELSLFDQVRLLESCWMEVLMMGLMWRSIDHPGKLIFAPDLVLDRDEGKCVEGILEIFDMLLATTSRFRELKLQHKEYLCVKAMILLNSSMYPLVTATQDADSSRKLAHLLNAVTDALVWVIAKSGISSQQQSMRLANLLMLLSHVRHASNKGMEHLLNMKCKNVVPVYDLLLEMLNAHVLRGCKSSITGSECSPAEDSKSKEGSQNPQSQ
The depositor's hits bear a star; · = not tested or not shown; + = active, no number; [ ] = another dose, or the depositor's remark. Compounds with a hit are over-represented: about 2.9% of the library has one in this group of screens.

SMILES	ERa coact pot	Candida biofilm	E-sel TNF inh	F-actin modifier	ERa SRC1 inh	ERb SRC1 inh
CCOC(=O)C1=C(CC)Nc2ccccc2N/C1=N\S(=O)(=O)c1cc(Br)ccc1Br	·	·	24	·	·	·
O=c1c2c(n3nnnc3n1-c1ccccc1)-c1ccccc1CC21CCCC1	107	0	100*	-17	-1	4
O=C(CN(CC1CCCO1)C(=O)CCC(=O)Nc1nccs1)NCc1ccc2c(c1)OCO2 (stereo not given)	117	3	100*	-5	-4	1
O=C1CN(C(=O)COC(=O)CNS(=O)(=O)/C=C/c2ccccc2)c2ccccc2N1	·	·	0	·	·	·
CCNC(=S)Nc1ccc(S(=O)(=O)Nc2cc(C)nc(C)n2)cc1	·	·	-29	·	·	·
COc1ccc(Cn2c3nc4ccccc4nc3c3c(=O)n(Cc4ccco4)c(C)nc32)cc1	138	4	·	·	75*	60*[fluorescence artefact?]
CCOc1cccc2cc(C(=O)N3CCc4ccccc43)c(=O)oc12	113	2	-17	-4	6	-5
CCc1cc2c(=O)n(CC)c(SC(C)C(=O)Nc3c(C)n(C)n(-c4ccccc4)c3=O)nc2s1 (stereo not given)	98	2	1	-5	1	55*
Cc1cc(C#N)c(C)n1-c1cc(S(=O)(=O)N2CCOCC2)ccc1N1CCCC1	77	7	-20	-14	6	-6
COc1ccc(-c2ccc(-c3noc(-c4cccs4)n3)c(OC)n2)cc1	474*	-2	-17	·	37	29
O=C(Cc1ccccc1)Nc1cccc(N2CCCC2)c1	43	2	3	14	58*[fluorescence artefact?]	28
O=C(CSCc1ccc(Cl)cc1)NCC1CCCO1 (stereo not given)	109	3	·	2	-3	-6
O=C1c2cccc3cccc(c23)C(=O)N1c1ccc2ncccc2c1	172	8	-3	-8	71*[fluorescence artefact?]	23
CN1CCN(S(=O)(=O)c2ccc(N(C)CC(=O)Nc3ccc(F)cc3)nc2)CC1	162	7	23	·	-6	8
Cc1ccc(SCCCCN2CCNCC2)cc1	·	·	-19	·	·	·
COc1ccc(C(=O)CSc2nnc(C3CCCCC3)n2N)c(OC)c1	64	2	-15	·	68*	18
COc1cc2c(cc1NC(=O)Nc1ccccc1)oc1ccccc12	·	·	100*	1	·	·
C=CCn1c(SCC(=O)c2ccc(OC)cc2)nnc1C(C)NC(=O)c1cccs1 (stereo not given)	102	-9	-10	-3	7	-13
CC(CN1CCCC(C(N)=O)C1)c1ccccc1 (stereo not given)	·	·	2	8	·	·
COc1ccc(/C=C/C(=O)c2cc3c(cc2N)OCO3)cc1	·	·	-28	·	·	·
Cc1cc(NC(=O)CSc2nc3c(c(=O)n2CCc2ccccc2)SC(C)C3)no1 (stereo not given)	105	4	-29	·	79*	10
CN(C(=O)c1ccno1)c1nnc(-c2ccccn2)s1	127	20*	2	-8	-7	-7
COc1ccc(-c2noc(CSc3nnc(Cc4ccccc4)n3-c3cccc(C)c3)n2)cc1OC	+[fluorescence artefact?]	5	-1	-24	2	-1
COc1ccc(-c2noc(CCC(N)=O)n2)cc1OC	118	9	80*	12	-6	17
COc1ccc(-c2cc(C(F)(F)F)n3nc(C(=O)NCc4ccco4)cc3n2)cc1OC	140	2	8	-14	6	19
SMILES	ERa coact pot	Candida biofilm	E-sel TNF inh	F-actin modifier	ERa SRC1 inh	ERb SRC1 inh
Cc1cc(C)n(CCc2nc(-c3ccc(-c4ccccc4)cc3)cs2)n1	·	·	-3	·	·	·
Cc1ccc(S(=O)(=O)NCCN2CCOCC2)c(C)c1C	·	·	-31	·	·	·
COc1cccc(C2CC(c3cccc(OC)c3)n3nc(N)nc3N2)c1 (stereo not given)	121	1	-10	·	-11	-2
O=C(COc1ccc2c(c1)CCC2)N1CCc2ccccc21	123	3	28	-20	-7	-10
COC(=O)Cn1c(=NC(=O)C2CC2)sc2c(C)cc(C)cc21	134	0	5	-1	55*[fluorescence artefact?]	-6
COc1cccc(/C=C/C(=O)OCC(=O)NCc2ccco2)c1	·	·	1	·	·	·
CCCn1c(N)c(C(=O)CSc2nnnn2-c2ccc(O)cc2)c(=O)n(C)c1=O	103	83*	·	-7	4	10
O=C(NCCN1CCCCCC1)c1ccc(N2CCCC2=O)cc1	155	3	-4	12	55*[fluorescence artefact?]	22
CN1CCN(S(=O)(=O)c2ccc(NC(=O)Cc3cccs3)cc2)CC1	72	8	-12	-16	40	44
CCOC(=O)N1CCN(c2c(-c3ccccc3)c3cc(Cl)ccc3[nH]c2=O)CC1	·	·	-23	27	·	·
O=C(O)c1ccc(-c2ccc(Cl)cc2Cl)o1	·	·	61*	-15	·	·
COc1ccc(NC(=O)N(Cc2ccc3c(c2)OCO3)C2CC(=O)N(c3ccc(OC)cc3)C2=O)cc1 (stereo not given)	105	9	0	32*	0	-14
COc1ccc(S(=O)(=O)c2c(N)n(Cc3ccco3)c3nc4ccccc4nc23)cc1	37	2	-25	4	83*[fluorescence artefact?]	78*[fluorescence artefact?]
O=C(CCN1C(=O)c2ccccc2C1=O)Nc1ccc(F)cc1F	121	8	-16	·	-1	-1
O=C(COC(=O)C1c2ccccc2Oc2ccccc21)NC1CCS(=O)(=O)C1 (stereo not given)	115	-6	·	72*	-1	-11
O=C(NCc1ccccc1)N1CCN(c2ccc(Cl)c(Cl)c2)CC1	97	2	71*	-29	6	10
O=C(CSc1ncnc2c1oc1ccccc12)Nc1ccc2c(c1)OCCO2	765*[fluorescence artefact?]	3	3	·	43	57*[fluorescence artefact?]
COCCn1c(=S)[nH]c2cc(C(=O)N3CCN(c4ccc(F)cc4)CC3)ccc2c1=O	131	1	·	19	17	7
CCc1nn2c(=O)cc(CSc3nc4sc5c(c4c(=O)n3C)CCCC5)nc2s1	85	7	-8	1	38	53*[fluorescence artefact?]
COc1ccc2nc(NC(=O)CSc3nc4cccnc4n3C)sc2c1	164	5	-15	-14	23	28
Oc1cccc2ccc[n+](CC(O)Cn3c4ccccc4c4ccccc43)c12 (stereo not given)	·	·	-17	·	·	·
CCCCc1c(O)nc(SCC(=O)Nc2ccc3c(c2)CCC3)[nH]c1=O	106	-2	60*	·	1	5
O=C(Nc1cc(C(F)(F)F)ccc1N1CCCCC1)c1ccc(Br)o1	110	5	-16	-20	-4	-2
O=c1cc(CN2CCN(Cc3ccccc3)CC2)c2cc(Cl)ccc2o1	85	3	·	-12	7	60*[fluorescence artefact?]
CCOC(=O)CSc1nnc(COc2cccc(C)c2)o1	·	·	-12	·	·	·
SMILES	ERa coact pot	Candida biofilm	E-sel TNF inh	F-actin modifier	ERa SRC1 inh	ERb SRC1 inh
O=C1C2C3c4ccccc4C(c4ccccc43)C2C(=O)N1Cc1ccco1 (stereo not given)	94	6	·	·	13	34
O=C(O)C1C2C=CC(C2)C1C(=O)NCc1ccc(Cl)c(Cl)c1 (stereo not given)	·	·	44	·	·	·
COc1ccccc1N(CC(=O)NCc1ccccc1)C(=O)CCC(=O)Nc1cc(C)ccn1	92	4	-12	4	17	16
Cc1cc(N)ccc1-n1c(C)ccc1C	99	3	4	·	2	4
CCNc1nnc(-c2ccccc2OC)s1	73	4	5	-11	6	73*[fluorescence artefact?]
N#Cc1cc2c(nc1SCc1cccnc1)CCC2	99	0	12	13	8	2
CSC1=N/C(=C\c2ccccc2F)C(=O)S1	108	7	-28	5	-4	-10

Source: PubChem (several laboratories)
